Among the targets are ANG; ANGPTL3; ANGPTL1; AP3B1; APTX; ARF4; APOL1; APOBEC3A; ARHGAP30; ARPC4; ASPRV1; ATP10B; ATP6V0A4; BABAM1; B3GNT9; AWAT2; BARX2.
Test in all cases: pooled miR-30 sensor sort-seq; sequence = guide strand
Holding throughout (settings): shRNA
Note: reference of the scale not given here.

Sequence TTCACAAGCAACAACAACGTTT yielded a sensor-assay potency score (higher = more potent) in the assay with ANG of -0.418.

The sequence TTGACTTGTAGTTTATATGTAG came in with a sensor-assay potency score (higher = more potent) in the assay with ANGPTL3 of 0.386.

Consider TCCATCTACATCCACCACCAGT, for which the sensor-assay potency score (higher = more potent) in the assay with ANGPTL1 is -1.83.

For TAGCTTGCAAGTGGTGACCTGG, the sensor-assay potency score (higher = more potent) with ANG was -0.539.

The sequence TGCTTTCACAGTATCTGTCATC came in with a sensor-assay potency score (higher = more potent) in the assay with ANG of -1.22.

Regarding TTACATCGTCTAACATAGCAAA, in the assay with ANGPTL3, the sensor-assay potency score (higher = more potent) is -1.16.

Take ATAACTTGTAATTATCTTGATT: the sensor-assay potency score (higher = more potent) with ANGPTL1 is -0.722.

In turn, TCGTCTAACATAGCAAATCTTG showed a sensor-assay potency score (higher = more potent) in the assay with ANGPTL3 of -1.34.

Sequence TTTATATGTAGTTCTTCTCAGT had a sensor-assay potency score (higher = more potent) with ANGPTL3 of -0.38.

For TATAGAGTTGAGTAACACGAGA, the sensor-assay potency score (higher = more potent) with ANGPTL1 is -1.16.

TAGAAGTGAAACATCTTTGGTA yielded a sensor-assay potency score (higher = more potent) with AP3B1 of 0.763.

In the assay with APTX, TATCAGTGATCTTGGTCTCTGG had a sensor-assay potency score (higher = more potent) of -0.564.

TATCTTGACCACCAACATCCCA had a sensor-assay potency score (higher = more potent) with ARF4 of -1.07.

Sequence TAGCATTTGGCAAATCCTGTTT registered a sensor-assay potency score (higher = more potent) with ARF4 of -0.434.

On to TTCTGTTACGAAGAGACTGAAG, for which the sensor-assay potency score (higher = more potent) with ARF4 was -1.25.

In the case of TTGTCTTGCCAGCAGCATCCAA, in the assay with ARF4, the sensor-assay potency score (higher = more potent) was -0.778.

Turning to TTATCAGTGATCTTGGTCTCTG, the sensor-assay potency score (higher = more potent) in the assay with APTX is -0.647.

In turn, TTCCACATTAAAACCAATGGTA gave a sensor-assay potency score (higher = more potent) with ARF4 of -0.547.

The sequence TTTGTTTGCAAAAAGTAGCAGC gave a sensor-assay potency score (higher = more potent) in the assay with ARF4 of -0.61.

In turn, TCAGTGATCTTGGTCTCTGGGC displayed a sensor-assay potency score (higher = more potent) in the assay with APTX of -0.249.

With TTTTCTGCAGCTCATCTGCTAC, the sensor-assay potency score (higher = more potent) in the assay with ARF4 was -0.921.

TTGAACATACCATGTTCTGTTA yielded a sensor-assay potency score (higher = more potent) with ARF4 of -0.718.

With AATTTTGTTGTAACAAGCCTAG, the sensor-assay potency score (higher = more potent) in the assay with ARF4 was -0.535.

Take TTTGAGGATCTCCAGTATCTGT: the sensor-assay potency score (higher = more potent) in the assay with APOL1 was -1.27.

Sequence TTGACAGCCAGTCAAGTCCTTC returned a sensor-assay potency score (higher = more potent) in the assay with ARF4 of -0.84.

As to TATCCAACTGTTCTAACTCTTG, the sensor-assay potency score (higher = more potent) in the assay with APOL1 is -1.08.

The sequence TTTATCTGTCATTTCACTGATG gave a sensor-assay potency score (higher = more potent) with ARF4 of -0.303.

On to TTGTGTTGCACAAGTGGCTTGA, for which, in the assay with ARF4, the sensor-assay potency score (higher = more potent) was 0.462.

TATCGTGCCAGTTTTTGTCTTT: the sensor-assay potency score (higher = more potent) with APOL1 is -0.367.

As for TTTATCAAACATGTCCTTGGTT, the sensor-assay potency score (higher = more potent) in the assay with ARF4 amounted to 0.237.

As to TATTCTGAGAATATTGAGCATA, the sensor-assay potency score (higher = more potent) with APOBEC3A is -1.17.

With AATTTTATCAAACATGTCCTTG, the sensor-assay potency score (higher = more potent) in the assay with ARF4 is -0.486.

For TTGTCTTGCAAGGTTGTCCAGA, the sensor-assay potency score (higher = more potent) with APOL1 is -0.407.

For the sequence TAATTTTGTTGTAACAAGCCTA, the sensor-assay potency score (higher = more potent) with ARF4 is -0.0701.

For the sequence TATAGAATCACTGTTGCCTGAT, the sensor-assay potency score (higher = more potent) with APTX came out at 0.198.

In turn, TTTCTTATCAGTGATCTTGGTC gave a sensor-assay potency score (higher = more potent) with APTX of -0.281.

On to TTTTGTTGCACCCTCGCTCCAG, for which the sensor-assay potency score (higher = more potent) with APOL1 was -0.279.

In turn, TAACTCTTGGGCTTTCTCCATT yielded a sensor-assay potency score (higher = more potent) with APOL1 of -0.755.

In the assay with APOL1, TTTGTTGCACCCTCGCTCCAGC gave a sensor-assay potency score (higher = more potent) of -0.393.

In the assay with ARF4, TTATACAGAATGGTTGTCTTGC had a sensor-assay potency score (higher = more potent) of 0.842.

In the assay with APOL1, TAGCTTCTCCTCCAGCTCCTGA displayed a sensor-assay potency score (higher = more potent) of -0.925.

Turning to TTGTCTTTCATGATCATTTGTC, the sensor-assay potency score (higher = more potent) with APOL1 turned out to be 0.325.

The sequence TGGAAGTCTGATTCGCTGGTGC displayed a sensor-assay potency score (higher = more potent) in the assay with APTX of -0.603.

As for TTCATTAACCCTCTCCACCTGT, the sensor-assay potency score (higher = more potent) in the assay with APOL1 was -0.144.

TTGCTGTCGAGAACATTTCTTA came in with a sensor-assay potency score (higher = more potent) with APTX of -0.631.

In the case of TACATTGAAAATTATTCTGAGA, in the assay with APOBEC3A, the sensor-assay potency score (higher = more potent) is -1.07.

In the assay with ARF4, TACTGTGAAACAAATGTTCTTA showed a sensor-assay potency score (higher = more potent) of 0.474.

ATCTTGACCACCAACATCCCAT returned a sensor-assay potency score (higher = more potent) with ARF4 of -0.565.

In the assay with APOL1, TCAAGCTCACTTTTCAACCGAG registered a sensor-assay potency score (higher = more potent) of -0.112.

TTAGTCTAAAGTAAACTGCTTC came in with a sensor-assay potency score (higher = more potent) with APOL1 of -0.132.

Sequence TTTCACGATCGTTGCTATCTAC gave a sensor-assay potency score (higher = more potent) with ARF4 of 0.0471.

In the assay with ARHGAP30, TAGGTCATCATAGGCACTCAGG yielded a sensor-assay potency score (higher = more potent) of -1.26.

On to TTTTCCTTCTCATTCCTGCTGA, for which, in the assay with ARPC4, the sensor-assay potency score (higher = more potent) is 0.452.

Regarding TGAGATAGTAGCCCTTACCCAT, in the assay with ASPRV1, the sensor-assay potency score (higher = more potent) was -0.959.

Sequence TTTCAGGAACCTTAGCTTGGTG registered a sensor-assay potency score (higher = more potent) with ASPRV1 of -0.909.

Take TTTATTGCTTTATCAAAGCGGT: in the assay with ATP10B, the sensor-assay potency score (higher = more potent) was -0.352.

TTGTGACAAACACATCTCCTCG: the sensor-assay potency score (higher = more potent) with ATP6V0A4 is -1.11.

The sequence TATCCTTCCAACTCATCTCCTC gave a sensor-assay potency score (higher = more potent) in the assay with BABAM1 of 0.00157.

The sequence AAAAACGAAGCGCACGTCGGGG displayed a sensor-assay potency score (higher = more potent) with B3GNT9 of -1.1.

On to TAAGAATAAGCACAGTGACAGG, for which, in the assay with AWAT2, the sensor-assay potency score (higher = more potent) was -1.65.

TGAGATACCAAACTTGGTCTTA had a sensor-assay potency score (higher = more potent) in the assay with AWAT2 of -0.0616.

In turn, TAGTACTTGCTAGCCCGCGTGC gave a sensor-assay potency score (higher = more potent) with B3GNT9 of -1.22.

TGTAGTACTTGCTAGCCCGCGT came in with a sensor-assay potency score (higher = more potent) in the assay with B3GNT9 of -0.0178.

In the assay with BABAM1, AAACTCGTGGCTTTTGTCGATC showed a sensor-assay potency score (higher = more potent) of -1.23.

TCGGGTAACTGGAACGCGCGGG: in the assay with B3GNT9, the sensor-assay potency score (higher = more potent) is -0.607.

On to TTTCTCAAAGTAATCGCAGGTC, for which, in the assay with BARX2, the sensor-assay potency score (higher = more potent) is 0.887.

Sequence TCGGGGATGTAGTACTTGCTAG yielded a sensor-assay potency score (higher = more potent) with B3GNT9 of -1.49.

ATCGTCTGCACGTTCTCTGTGA had a sensor-assay potency score (higher = more potent) with BABAM1 of -0.356.

For the sequence TTGGCAGTGACATTTCCTCTGA, the sensor-assay potency score (higher = more potent) with BABAM1 was -0.685.

In turn, TTAATGAGCAGTGGAAACCGCC showed a sensor-assay potency score (higher = more potent) with B3GNT9 of -0.997.

Sequence TTGACAGCAATCACAGTGGTTG yielded a sensor-assay potency score (higher = more potent) in the assay with AWAT2 of -0.667.

In the case of AAACATATCCTTCCAACTCATC, the sensor-assay potency score (higher = more potent) in the assay with BABAM1 was -1.73.

In the assay with BARX2, TTCTCTTCAGCTTCAATCTCTT showed a sensor-assay potency score (higher = more potent) of -0.0921.

TTCTTGGGACTATCTCACCAGT displayed a sensor-assay potency score (higher = more potent) with AWAT2 of -1.17.

Consider TTCACGAACACATCTGCGTCGC, for which the sensor-assay potency score (higher = more potent) with B3GNT9 is 0.331.

The sequence TATTTAGCCACGATCTCCTGGC showed a sensor-assay potency score (higher = more potent) in the assay with AWAT2 of -0.00517.

The sequence TCTTGGTGAAGCCACGTCCATA showed a sensor-assay potency score (higher = more potent) in the assay with AWAT2 of -1.6.

In the assay with BABAM1, TTCTGGGAGACATTGAGGGCGT returned a sensor-assay potency score (higher = more potent) of -0.794.

With TTAGCCACGATCTCCTGGCTTG, the sensor-assay potency score (higher = more potent) with AWAT2 was -0.416.

As for TTTCTCTGGACAGTTGACCCTT, the sensor-assay potency score (higher = more potent) with BABAM1 turned out to be 0.0375.

With ATAATCGCTGTAGTGTTTCCAC, the sensor-assay potency score (higher = more potent) in the assay with AWAT2 is -0.0859.

In turn, TCGATCTTGTGTTTTGTCCGCA gave a sensor-assay potency score (higher = more potent) with BABAM1 of 0.0335.

As to TTGAGAGGGAAATAATCGCTGT, the sensor-assay potency score (higher = more potent) with AWAT2 was -0.0931.

In the assay with B3GNT9, TAGAAAGTGGATCTCCTTGAGC gave a sensor-assay potency score (higher = more potent) of -0.561.

Values taken from the OligoGym collection.
